Inconclusive results are not listed. Activity calls are given as the source filed them. Unless noted, the call rests on the fitted dose curve; in most records, active means well fitted curve in the direction sought with a large enough effect; inconclusive means small, poorly fitted or top-dose-only effect, or another doubt; inactive means no such curve, though single readings can be large; an effect the other way counts as inactive or inconclusive.
Legend:
[1] = target: Lysosomal acid glucosylceramidase (Homo sapiens) (UniProt P04062); assay: Glucocerebrosidase-p2 (AID 348; in the data active means potency below about 10 µM; further: potency means the concentration at half of the fitted maximal effect); details: purified GBA, blue fluorogenic substrate, 40 min
Chain of Lysosomal acid glucosylceramidase (Homo sapiens) (P04062 whole entry, looked up): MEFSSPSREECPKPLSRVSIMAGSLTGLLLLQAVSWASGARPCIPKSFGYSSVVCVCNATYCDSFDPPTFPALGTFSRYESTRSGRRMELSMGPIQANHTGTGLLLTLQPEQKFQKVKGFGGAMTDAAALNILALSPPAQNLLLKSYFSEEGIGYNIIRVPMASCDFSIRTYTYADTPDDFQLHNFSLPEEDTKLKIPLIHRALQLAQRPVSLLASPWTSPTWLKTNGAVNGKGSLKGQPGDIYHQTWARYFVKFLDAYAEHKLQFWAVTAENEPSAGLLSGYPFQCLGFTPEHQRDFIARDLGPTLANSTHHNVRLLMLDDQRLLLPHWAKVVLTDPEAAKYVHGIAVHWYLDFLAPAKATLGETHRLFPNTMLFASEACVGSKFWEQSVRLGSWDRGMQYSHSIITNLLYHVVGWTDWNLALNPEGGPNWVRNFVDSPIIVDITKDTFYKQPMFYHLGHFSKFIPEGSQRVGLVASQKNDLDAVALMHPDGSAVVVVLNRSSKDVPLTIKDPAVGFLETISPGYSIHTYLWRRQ
Procedure, shortened: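 Normal human glucocerebrosidase (0.2 nM) with blue fluorogenic substrate (80 uM final) in citrate/phosphate pH 5.9 with 10mM sodium taurocholate, 0.01% tween-20; 40 min RT, NaOH/glycine stop; fluorescence Ex 365/Em 440; AC50 from a titration from 0.6 nM upwards.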

[2] = AP1 Signaling Pathway (AID 357; active means well fitted curve in either direction with a large enough effect, not every such curve was filed as active;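 further: ME-180 reporter cells stimulated with EGF at its EC50 level; on the % scale 0 is the no-effect control and ±100 the full control effect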); details: ME-180 AP-1-bla reporter, EGF-induced, beta-lactamase ratio, 5 h; at 7.69 µM (top of the series) unless noted
Procedure, shortened: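 A ratiometric CCF4 readout (405 nm excitation; 460 and 530 nm emission) quantified AP-1-driven beta-lactamase in ME-180 cells after 5 h with compound and EC50 EGF; AC50 values were derived for activators and inhibitors.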

[3] = target: Cytochrome P450 1A2 (Homo sapiens) (UniProt P05177); assay: p450-cyp1a2 (AID 410; calls by dose curve; further: potency means the concentration at half of the fitted maximal effect;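 on activity change, negative = inhibition: -100% = full effect of reference inhibitor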); details: recombinant CYP1A2, luciferin-ME demethylation, luminescence; series mostly up to 57 µM
Chain of Cytochrome P450 1A2 (Homo sapiens) (P05177 whole entry, looked up): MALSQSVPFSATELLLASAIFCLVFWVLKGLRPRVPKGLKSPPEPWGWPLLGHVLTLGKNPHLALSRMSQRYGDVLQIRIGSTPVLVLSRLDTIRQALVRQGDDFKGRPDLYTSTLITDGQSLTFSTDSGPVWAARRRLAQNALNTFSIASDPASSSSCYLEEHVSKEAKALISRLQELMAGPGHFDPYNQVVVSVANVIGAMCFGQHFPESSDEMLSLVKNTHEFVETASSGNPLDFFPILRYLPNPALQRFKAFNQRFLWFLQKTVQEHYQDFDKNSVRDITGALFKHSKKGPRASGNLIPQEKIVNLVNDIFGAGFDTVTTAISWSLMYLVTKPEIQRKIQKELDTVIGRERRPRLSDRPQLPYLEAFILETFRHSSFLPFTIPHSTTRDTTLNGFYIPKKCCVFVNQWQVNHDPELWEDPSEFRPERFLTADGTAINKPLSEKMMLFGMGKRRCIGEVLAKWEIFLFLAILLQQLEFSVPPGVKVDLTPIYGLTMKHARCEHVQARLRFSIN
Procedure, shortened: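 Luminescent demethylation readout: Luciferin-ME (100uM, equal to Km) turned over by 20nM CYP1A2 for 60 min at room temperature after NADPH regeneration addition, following 10 min compound preincubation. Normalization used 57 uM furafylline as full inhibition.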

[4] = NFAT Signaling Pathway (AID 444; active means well fitted curve in either direction with a large enough effect, not every such curve was filed as active;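 further: carbachol stimulus at about its EC50 of 1 µM final; on the % scale 0 is the no-effect control and ±100 the full control effect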); details: Jurkat NFAT-bla M1, carbachol, beta-lactamase ratio, 5 h; at 7.69 µM (top of the series) unless noted
Procedure, shortened: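 Read-out: CCF4 FRET ratio (460 nm/530 nm) after 1 h RT dye loading, used for %activity and AC50 from titration series. Cells: Jurkat NFAT-β-lactamase/M1 line, treated with compound plus 1 uM carbachol for 5 h, 37 °C.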

[5] = Stat Signaling Pathway (AID 446; active means well fitted curve in either direction with a large enough effect, not every such curve was filed as active;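 further: ME-180 cervical cancer cells given 40 pM IL-6 alongside compound; SIE-controlled beta-lactamase reporter measured as 460/530 nm FRET emission ratio; on the % scale 0 is the no-effect control and ±100 the full control effect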); details: ME-180 (cervical carcinoma) SIE beta-lactamase reporter, IL-6 stimulated, 5 h; at 7.69 µM (top of the series) unless noted
Procedure, shortened: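 Compound effects on IL-6-induced STAT reporter activity were measured in ME-180 cells. After overnight culture, cells were co-treated with 40 pM IL-6 for 5 hrs before beta-lactamase substrate loading at room temperature.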

[6] = target: Glucocorticoid receptor (Homo sapiens) (UniProt P04150); assay: GR-GFP Redistribution (AID 450;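 active means compounds whose dose series gives a full or clear partial fitted curve of increased nuclear translocation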; further: potency means the concentration at half of the fitted maximal effect); details: U2OS GR-GFP nuclear translocation, laser cytometry, 2 h
Chain of Glucocorticoid receptor (Homo sapiens) (P04150 whole entry, looked up, the tested form may be a part): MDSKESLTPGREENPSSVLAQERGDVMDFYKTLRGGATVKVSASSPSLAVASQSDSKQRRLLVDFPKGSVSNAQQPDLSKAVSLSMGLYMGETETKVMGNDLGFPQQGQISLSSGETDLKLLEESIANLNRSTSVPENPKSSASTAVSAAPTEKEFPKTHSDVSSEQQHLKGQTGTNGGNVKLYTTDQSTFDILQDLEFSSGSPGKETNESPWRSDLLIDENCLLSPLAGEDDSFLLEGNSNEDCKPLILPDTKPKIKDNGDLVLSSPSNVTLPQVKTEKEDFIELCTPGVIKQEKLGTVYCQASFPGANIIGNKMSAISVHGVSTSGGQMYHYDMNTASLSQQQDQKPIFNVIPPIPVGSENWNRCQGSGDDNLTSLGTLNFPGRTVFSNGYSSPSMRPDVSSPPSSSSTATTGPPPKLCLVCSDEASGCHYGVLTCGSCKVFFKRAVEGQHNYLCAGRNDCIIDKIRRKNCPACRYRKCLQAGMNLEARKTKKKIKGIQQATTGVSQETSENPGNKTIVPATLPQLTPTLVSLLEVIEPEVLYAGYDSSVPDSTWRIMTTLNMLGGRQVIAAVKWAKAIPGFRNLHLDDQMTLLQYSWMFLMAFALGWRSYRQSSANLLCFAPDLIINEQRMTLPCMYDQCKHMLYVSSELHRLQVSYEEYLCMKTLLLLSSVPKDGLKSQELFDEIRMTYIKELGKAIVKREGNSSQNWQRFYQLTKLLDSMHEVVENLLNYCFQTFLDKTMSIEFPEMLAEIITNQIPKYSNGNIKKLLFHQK

[7] = target: Glucocorticoid receptor (Homo sapiens) (UniProt P04150); assay: GR-EFC Redistribution (AID 451; calls by dose curve; further: potency means the concentration at half of the fitted maximal effect); details: CHO-K1 GR-EFC translocation, beta-gal luminescence, 2 h
Procedure, shortened: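 Translocation of GR-ED fusion to nuclear EA restores b-gal, read by luminescence after 1 h room-temperature detection. Engineered CHO-K1 biosensor cells, 1,000/well, exposed 2 h at 37 C to titrations up to 46 uM final.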

[8] = target: Mitogen-activated protein kinase 10 (Mus musculus) (UniProt Q61831); assay: JNK3 AlphaScreen Assay (AID 530; active means well fitted curve in either direction with a large enough effect, not every such curve was filed as active;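 further: kinase came from lysate of stimulated human HepG2 cells; signal reports phosphorylation of biotinylated GST-cJun 1-79 at Ser73 with 10 µM ATP; on the % scale 0 is the no-effect control and ±100 the full control effect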); details: JNK3 lysate, c-Jun phosphorylation; series mostly up to 57.1 µM
Procedure, shortened: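 qHTS titrations with 15 min compound pre-incubation before adding ATP (10 uM final). Read-out: AlphaScreen of Ser73-phosphorylated biotin-GST-cJun using HepG2 lysate JNK3 activated by IL-1β and TNFα.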

[9] = target: Cytochrome P450 3A4 (Homo sapiens) (UniProt P08684); assay: qHTS Assay for Inhibitors and Substrates of Cytochrome P450 3A4 (AID 884); details: recombinant CYP3A4, Luciferin-PPXE luminescence; series mostly up to 57.1 µM; further: potency means the concentration at half of the fitted maximal effect; nearly all actives have a fitted effect of over 50% in size
Chain of Cytochrome P450 3A4 (Homo sapiens) (P08684 whole entry, looked up): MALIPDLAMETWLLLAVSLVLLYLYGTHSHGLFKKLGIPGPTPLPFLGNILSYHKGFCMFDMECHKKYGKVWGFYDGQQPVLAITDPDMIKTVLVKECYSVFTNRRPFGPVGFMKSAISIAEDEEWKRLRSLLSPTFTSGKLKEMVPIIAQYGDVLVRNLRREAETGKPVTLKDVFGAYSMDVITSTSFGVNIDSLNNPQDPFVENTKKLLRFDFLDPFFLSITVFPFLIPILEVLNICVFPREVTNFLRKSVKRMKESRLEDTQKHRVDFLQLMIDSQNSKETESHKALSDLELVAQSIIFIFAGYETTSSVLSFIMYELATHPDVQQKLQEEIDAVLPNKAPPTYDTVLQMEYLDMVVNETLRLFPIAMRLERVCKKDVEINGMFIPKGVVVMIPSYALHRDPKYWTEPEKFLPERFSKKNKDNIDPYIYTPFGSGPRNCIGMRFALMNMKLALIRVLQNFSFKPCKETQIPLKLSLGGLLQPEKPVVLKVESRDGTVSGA
Procedure, shortened: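 Luminescent readout of luciferin produced by CYP3A4 (20 nM) dealkylation of Luciferin-PPXE, 25 uM (its KM). NADPH-driven reaction ran 60 min at RT after 10 min compound preincubation; data scaled to 57 uM ketoconazole as 100% inhibition.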

[10] = target: Cytochrome P450 3A4 (Homo sapiens) (UniProt P08684); assay: qHTS Assay for Activators of Cytochrome P450 3A4 (AID 885); details: recombinant CYP3A4, Luciferin-PPXE luminescence, 60 min; series mostly up to 57.1 µM; further: nearly all actives have a fitted effect of over 65% in size
Procedure, shortened: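 CYP3A4 activity: Luciferin-PPXE O-dealkylation, 25uM substrate, 200mM KPO4, RT throughout. Read-out is luciferase luminescence; higher values reflect activation.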

[11] = Counterscreen qHTS for small molecule stabilizers of the endoplasmic reticulum resident proteome: GLuc-NoTag assay (AID 1508627); details: Gaussia luciferase NoTag secretion counterscreen, luminescence, thapsigargin 100 nM for final 4 h; series mostly up to 76.4 µM;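 further: 0% = thapsigargin alone and -100% = DMSO vehicle control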
Procedure, shortened: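 Counterscreen line: SH-SY5Y-GLuc-NoTag cells, treated with compound 19 hr before a 4 hr, 100 nM thapsigargin calcium depletion. Secreted Gaussia luciferase in the medium was measured by luminescence after coelenterazine was added (0.07x final), with cells unlysed.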

[12] = Confirmatory qHTS for small molecule stabilizers of the endoplasmic reticulum resident proteome: Secreted ER Calcium Modulated Protein (SERCaMP) assay (AID 1508628); details: SERCaMP secreted luciferase ER calcium/proteostasis reporter; series mostly up to 76.3 µM; further: nearly all actives have a fitted effect of over 40% in size; further: potency means the concentration at half of the fitted maximal effect
Procedure, shortened: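 Reporter secretion upon ER calcium depletion (100 nM thapsigargin, 4 h, 37C) is measured as medium luminescence with coelenterazine, after 16 h compound pretreatment of SH-SY5Y-GLuc-SERCaMP cells; primary at three concentrations up to 38.3 uM, follow-up at 11 (up to 76.6 uM).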

[13] = Cell Viability qHTS for small molecule stabilizers of the endoplasmic reticulum resident proteome (AID 1508629); details: cell viability counter-screen, 100 nM thapsigargin for final 4 h
[14] = target: Cytochrome P450 2D6 (Homo sapiens) (UniProt P10635); assay: qHTS Assay for Inhibitors and Substrates of Cytochrome P450 2D6 (AID 891); details: recombinant CYP2D6, luciferin-ME EGE luminescence; series mostly up to 57.1 µM; further: potency means the concentration at half of the fitted maximal effect; nearly all actives have a fitted effect of over 60% in size
Chain of Cytochrome P450 2D6 (Homo sapiens) (P10635 whole entry, looked up): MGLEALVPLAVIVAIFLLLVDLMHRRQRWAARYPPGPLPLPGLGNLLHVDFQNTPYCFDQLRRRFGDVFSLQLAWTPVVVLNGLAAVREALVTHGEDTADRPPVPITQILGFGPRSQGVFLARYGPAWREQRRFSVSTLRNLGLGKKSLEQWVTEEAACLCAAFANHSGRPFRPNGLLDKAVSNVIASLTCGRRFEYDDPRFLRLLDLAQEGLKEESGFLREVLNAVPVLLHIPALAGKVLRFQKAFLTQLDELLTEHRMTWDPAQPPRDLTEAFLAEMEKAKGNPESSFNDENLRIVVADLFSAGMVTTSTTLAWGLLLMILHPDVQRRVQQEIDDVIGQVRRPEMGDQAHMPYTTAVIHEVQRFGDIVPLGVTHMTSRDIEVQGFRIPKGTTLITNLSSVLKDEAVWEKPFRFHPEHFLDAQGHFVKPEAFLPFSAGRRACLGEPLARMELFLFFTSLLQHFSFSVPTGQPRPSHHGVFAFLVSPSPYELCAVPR
Procedure, shortened: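 Luminescent read-out of luciferin formed by 5 nM human CYP2D6 demethylating 30 uM Luciferin-ME EGE (Km level) over 60 min at room temperature after NADPH regeneration addition. Data normalized to full inhibition by 1.43 uM quinidine.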

[15] = target: 3',5'-cyclic-AMP phosphodiesterase 4B (Homo sapiens) (UniProt Q07343); assay: qHTS Assay for Inhibitors of PDE-IV (AID 607; active means well fitted activation curve with a large enough effect in the main read-out, with a control signal flat, not every such curve was filed as active; further: % of control where 0% means no effect); details: HEK293 ACTOne CNG channel cells, membrane potential fluorescence; series mostly up to 22.9 µM
Chain of 3',5'-cyclic-AMP phosphodiesterase 4B (Homo sapiens) (Q07343 whole entry, looked up): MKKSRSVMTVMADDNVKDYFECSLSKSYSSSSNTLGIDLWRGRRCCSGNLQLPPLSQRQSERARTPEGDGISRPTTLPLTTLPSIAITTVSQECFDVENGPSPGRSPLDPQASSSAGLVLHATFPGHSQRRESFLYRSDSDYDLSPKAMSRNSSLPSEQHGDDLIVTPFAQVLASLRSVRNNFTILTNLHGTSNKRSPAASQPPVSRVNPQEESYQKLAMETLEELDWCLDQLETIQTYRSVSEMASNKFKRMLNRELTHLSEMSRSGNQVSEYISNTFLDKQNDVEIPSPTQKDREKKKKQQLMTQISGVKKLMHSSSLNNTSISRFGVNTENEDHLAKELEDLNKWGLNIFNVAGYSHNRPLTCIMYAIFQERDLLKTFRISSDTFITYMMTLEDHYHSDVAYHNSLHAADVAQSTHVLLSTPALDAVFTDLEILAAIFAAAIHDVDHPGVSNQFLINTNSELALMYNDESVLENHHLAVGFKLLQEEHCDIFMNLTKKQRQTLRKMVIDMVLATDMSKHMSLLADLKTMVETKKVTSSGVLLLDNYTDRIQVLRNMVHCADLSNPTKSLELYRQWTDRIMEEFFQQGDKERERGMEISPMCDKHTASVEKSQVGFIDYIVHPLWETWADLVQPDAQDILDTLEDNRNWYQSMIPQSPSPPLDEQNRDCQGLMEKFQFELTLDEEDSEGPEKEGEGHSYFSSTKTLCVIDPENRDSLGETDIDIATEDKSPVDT
Procedure, shortened: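 ACTOne HEK293 cells carry a modified cAMP-gated CNG channel and express endogenous PDE4; plated 1000 cells/well, compounds up to 22.9 uM final. Membrane-potential dye fluorescence (ex 535/em 590) was read; parental cells received 10 uM forskolin + 100 uM RO 20-1724.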

[16] = qHTS Assay for Lipid Storage Modulators (AID 1519; calls by dose curve); details: Drosophila S3 cells, BODIPY lipid droplet/cell ratio, laser cytometry, cells loaded with oleic acid
Procedure, shortened: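 Cells seeded at 5,000 per well were treated with compounds over a concentration series and loaded with oleic acid (400 uM, as added). Lipid droplet fluorescence (488 nm excitation, 500-530 nm channel) was read by laser-scanning cytometry and normalized to 20 uM Triacsin C.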

[17] = target: Dual specificity protein kinase CLK4 (Homo sapiens) (UniProt Q9HAZ1); assay: qHTS Assay for Inhibitors of CDC-like Kinase 4 (Kinase-Glo Assay) (AID 1770); details: recombinant Clk4, Kinase-Glo ATP depletion luminescence; series mostly up to 66.7 µM; further: on the % scale 0 is the no-effect control and ±100 the full control effect; nearly all actives have a fitted effect of over 65% in size
Chain of Dual specificity protein kinase CLK4 (Homo sapiens) (Q9HAZ1 whole entry, looked up): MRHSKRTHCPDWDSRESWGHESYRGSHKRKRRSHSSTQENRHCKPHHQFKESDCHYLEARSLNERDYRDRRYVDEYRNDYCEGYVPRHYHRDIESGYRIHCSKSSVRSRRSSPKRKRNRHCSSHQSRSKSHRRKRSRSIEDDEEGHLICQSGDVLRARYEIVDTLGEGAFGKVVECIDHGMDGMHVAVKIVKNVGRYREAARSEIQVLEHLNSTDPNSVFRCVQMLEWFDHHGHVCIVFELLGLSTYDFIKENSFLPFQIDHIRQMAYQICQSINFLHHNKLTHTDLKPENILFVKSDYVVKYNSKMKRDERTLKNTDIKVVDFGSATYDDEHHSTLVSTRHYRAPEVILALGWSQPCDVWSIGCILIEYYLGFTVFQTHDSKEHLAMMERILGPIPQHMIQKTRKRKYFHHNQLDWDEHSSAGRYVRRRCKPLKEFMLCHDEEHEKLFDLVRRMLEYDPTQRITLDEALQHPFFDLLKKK
Procedure, shortened: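 Clk4 25 nM, RS peptide 100 uM, ATP 1 uM, pH 7.5 Tris, 10 mM MgCl2, 2.5 mM DTT; 4.5 h RT; ATP depletion read by Kinase-Glo luminescence.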

[18] = target: Dual specificity protein kinase CLK4 (Homo sapiens) (UniProt Q9HAZ1); assay: qHTS Assay for Inhibitors of CDC-like Kinase 4 (ADP-Glo Assay) (AID 1771); details: recombinant CLK4, ADP-Glo luminescence; series mostly up to 80 µM; further: on the % scale 0 is the no-effect control and ±100 the full control effect; nearly all actives have a fitted effect of over 70% in size
Procedure, shortened: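 ADP production was read by ADP-Glo luminescence after residual ATP depletion, following 1 h room-temperature reaction of 25 nM Clk4, 1 uM ATP and 100 uM RS peptide with MgCl2, EGTA, DTT and Triton X-100.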

[19] = target: Dual specificity protein kinase CLK4 (Homo sapiens) (UniProt Q9HAZ1); assay: qHTS Assay for Inhibitors of CDC-like Kinase 4 (ADP-FP Assay) (AID 1795); details: Transcreener ADP fluorescence polarization; series mostly up to 50 µM;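 further: recombinant human CLK4 phosphorylating RS repeat peptide at 1 µM ATP; on the % scale 0 is the no-effect control and ±100 the full control effect; nearly all actives have a fitted effect of over 60% in size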
Procedure, shortened: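 Kinase activity was followed as ADP output, converted from fluorescence polarization with a calibration curve. Reactions ran one hour at low ATP (1 uM) with RS peptide substrate.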

[20] = target: Ubiquitin carboxyl-terminal hydrolase 1 (Homo sapiens) (UniProt O94782); assay: Inhibitors of USP1/UAF1: Pilot qHTS (AID 504865); details: purified USP1/UAF1, Ub-rhodamine cleavage fluorescence; series mostly up to 54.9 µM;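 further: rhodamine fluorescence freed from ubiquitin-rhodamine substrate followed over time; top concentration of the series differs between compounds; on the % scale 0 is the no-effect control and ±100 the full control effect; nearly all actives have a fitted effect of over 35% in size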
Chain of Ubiquitin carboxyl-terminal hydrolase 1 (Homo sapiens) (O94782 whole entry, looked up): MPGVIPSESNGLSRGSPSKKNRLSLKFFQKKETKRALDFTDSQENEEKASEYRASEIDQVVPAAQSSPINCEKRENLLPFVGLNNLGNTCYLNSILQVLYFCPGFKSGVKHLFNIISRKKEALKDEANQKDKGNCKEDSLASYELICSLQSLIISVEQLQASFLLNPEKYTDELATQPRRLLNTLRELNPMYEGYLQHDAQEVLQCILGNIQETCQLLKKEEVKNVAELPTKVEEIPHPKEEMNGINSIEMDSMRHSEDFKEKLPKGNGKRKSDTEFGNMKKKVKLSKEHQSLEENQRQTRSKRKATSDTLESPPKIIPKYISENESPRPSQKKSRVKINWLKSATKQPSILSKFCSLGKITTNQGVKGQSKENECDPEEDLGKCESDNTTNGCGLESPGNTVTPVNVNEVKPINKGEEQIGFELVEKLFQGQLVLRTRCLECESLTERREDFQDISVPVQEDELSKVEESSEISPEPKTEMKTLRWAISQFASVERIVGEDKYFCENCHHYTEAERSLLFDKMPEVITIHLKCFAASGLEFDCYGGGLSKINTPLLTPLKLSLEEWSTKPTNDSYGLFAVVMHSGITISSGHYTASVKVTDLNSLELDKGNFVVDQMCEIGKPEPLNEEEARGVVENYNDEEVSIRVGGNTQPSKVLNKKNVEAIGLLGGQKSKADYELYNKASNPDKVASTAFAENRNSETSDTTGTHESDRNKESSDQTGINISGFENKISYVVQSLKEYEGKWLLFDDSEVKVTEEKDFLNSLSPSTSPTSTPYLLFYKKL
Procedure, shortened: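 Enzyme-free wells gave the negative control, while test wells held 1nM USP1/UAF1 preincubated with compound for 15 min at room temperature. Ub-Rho at 150nM final started the reaction, and fluorescence at 480/540 nm was recorded kinetically.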

CCNc1ncc2nc(CCc3ccccc3)c(=O)n(-c3ccccc3)c2n1
Potency [1]: > 11.4 µM (inactive) | activity change, negative = inhibition [2]: -30.4% (inactive) | Potency [3]: 1.26 µM (active) | activity change, negative = inhibition [4]: -2.92% (inactive) | activity, negative = inhibition [5]: 16.3% (inactive) | Potency [6]: > 9.22 µM (inactive) | Potency [7]: > 46 µM (inactive) | outcome [8]: inactive | Potency [9]: 5.01 µM (active) | Potency [10]: inactive | Potency [11]: inactive | Potency [12]: 35.5 µM (active) | max response [13]: 16.3% (inactive)

CCNc1ncc2nc(CCc3ccccc3)c(=O)n(CCOC)c2n1
activity change, negative = inhibition [2]: 0.721% (inactive) | Potency [3]: 2 µM (active) | activity change, negative = inhibition [4]: 2.18% (inactive) | activity, negative = inhibition [5]: -8.07% (inactive) | Potency [6]: > 9.22 µM (inactive) | Potency [7]: > 46 µM (inactive) | outcome [8]: inactive | Potency [10]: inactive | Potency [14]: 0.398 µM (active) | Potency [11]: inactive | Potency [12]: 35.5 µM (active) | max response [13]: 18.6% (inactive)

Cc1nc2cnc(N3CCN(C)CC3)nc2n(Cc2ccc(F)cc2)c1=O
Potency [1]: > 11.4 µM (inactive) | activity change, negative = inhibition [2]: 1.11% (inactive) | Potency [3]: inactive | activity change, negative = inhibition [4]: -12.3% (inactive) | activity, negative = inhibition [5]: -4.86% (inactive) | Potency [6]: > 9.22 µM (inactive) | Potency [7]: > 46 µM (inactive) | outcome [8]: inactive | Potency [15]: inactive | Potency [10]: inactive | activity change, negative = inhibition ([16]; at 57.5 µM (top of the series)): 3.55% (inactive) | max response ([16]; measured here: cell count channel max response): -0.123% | max response ([16]; measured here: lipid channel max response): 1.24% | Potency [17]: inactive | Potency [18]: inactive | Potency [19]: inactive | Potency [20]: inactive | Potency [11]: inactive | Potency [12]: inactive

— PubChem BioAssay (NCATS)
